TDP1 cell noCPT: qHTS for Inhibitors of human tyrosyl-DNA phosphodiesterase 1 (TDP1): qHTS in cells in absence of CPT; 15% of 420,000 active; DT40 Tdp1-/- hTDP1 cells, no CPT, ATP luminescence, 48 h; Potency, µM (highest dose often 46.2 µM), hits mostly inhibitors; note: nearly all actives have a fitted effect of over 55% in size
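Readout: luminescence from CellTiter-Glo after 30 min in the dark at RT. Cells: DT40 Tdp1-/- with stable hTDP1, 400/well. Exposure: compounds alone, ≥48 hr, 37 °C.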
VP16 counter: inhibits Gal4-VP16 luciferase reporter, ROR gamma counter-screen | Drosophila S2 Gal4-VP16 UAS-luciferase, luminescence, 20 h | Potency, µM (top dose mostly 53.6 µM), actives largely listed as inhibitors | 3.5% of 310,000 active | AID 2546;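 note: Gal4-VP16 expression switched on by copper sulfate through the metallothionein promoter; nearly all actives have a fitted effect of over 50% in size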
LDHA block: inhibitors of human lactate dehydrogenase A. P00338. purified LDHA, NADH/diaphorase-resazurin fluorescence; hits give low values. activity change, % (values are at about 110 or 230 µM). 0.15% of 480,000 active; in the data active = activity change below about -30%; inconclusive = mostly about -25% to -30%
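Remaining NADH was detected by diaphorase (0.133 mg/mL) converting 37 µM resazurin to fluorescent resorufin, read at 0 and 20 minutes. The preceding 5-minute room-temperature reaction used 2 nM LDHA, 0.2 mM sodium pyruvate and 0.06 mM NADH at pH 7.4.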
IL-1B inflam inh: inhibitors of inflammasome signaling (IL-1 beta secretion) | 4.7% of 360,000 active | THP-1 LPS/ATP IL-1B secretion, AlphaLISA, 16 h; hits give low values | activity change, % at 57.5 µM; in the data active = activity change below about -50%; inconclusive = mostly about -30% to -49%
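THP-1 cells pretreated 1 hr with compounds (up to 57.5 uM final), then stimulated with LPS (250 ng/mL final) plus ATP (1.25 mM final); secreted IL-1B measured by AlphaLISA after 16 hr, decreased signal indicating inhibition.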
RORgamma inh: inhibitors of mouse ROR gamma transcriptional activity | P51450 | Drosophila S2 Gal4-RORgamma UAS-luciferase reporter, 20 h | Potency, µM (series often up to 53.6 µM), actives largely listed as inhibitors | 5.4% of 310,000 active | AID 2551; note: nearly all actives have a fitted effect of over 60% in size
Target sequence (P51450 whole entry, looked up, the tested form may be a part): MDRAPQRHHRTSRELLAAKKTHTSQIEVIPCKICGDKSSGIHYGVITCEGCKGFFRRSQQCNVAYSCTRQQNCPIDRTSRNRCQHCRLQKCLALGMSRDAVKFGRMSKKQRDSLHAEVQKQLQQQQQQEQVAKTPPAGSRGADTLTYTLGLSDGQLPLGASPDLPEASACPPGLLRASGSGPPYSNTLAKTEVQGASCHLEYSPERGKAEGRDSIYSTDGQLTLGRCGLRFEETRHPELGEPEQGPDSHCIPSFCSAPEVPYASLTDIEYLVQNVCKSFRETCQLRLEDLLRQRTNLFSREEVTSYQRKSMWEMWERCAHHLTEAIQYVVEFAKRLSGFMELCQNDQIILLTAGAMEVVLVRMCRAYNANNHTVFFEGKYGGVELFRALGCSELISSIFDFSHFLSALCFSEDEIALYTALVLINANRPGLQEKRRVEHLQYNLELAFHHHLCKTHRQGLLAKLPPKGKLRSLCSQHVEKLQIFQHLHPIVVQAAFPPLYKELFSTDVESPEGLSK
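ROR gamma transcriptional activity was tracked as Gal4-UAS luciferase output in stably transfected Drosophila Schneider cells, with compound added 1 hr before 700 uM copper sulfate induction and a 20 hr ambient-temperature incubation.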
DT40 TDP1 CPT: growth inhibition of DT40 Tdp1-/-;hTDP1 cells with camptothecin (screen for TDP1 inhibitors) | 12% of 420,000 active | Potency, µM (highest dose often 46.2 µM), hits mostly inhibitors | chicken DT40 Tdp1-/-;hTDP1 cells + 20 nM CPT, ATP luminescence, 48 h; note: nearly all actives have a fitted effect of over 55% in size
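Chicken DT40 Tdp1-/- cells complemented with human TDP1, 400 cells/well, exposed to compounds plus 20 nM camptothecin for at least 48 h at 37 C; viability read as ATP content by CellTiter-Glo luminescence.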
Hits are given with their value; - = inactive; ? = inconclusive; . = no result shown; ! = not confirmed by another sample; [ ] = remark or other dose. In the library only some 18% were active in any assay of this set; here they are far more common. Unless noted, calls come from the whole dose curve; as a rule, active = well fitted curve in the direction sought with a large enough effect; inconclusive = small, poorly fitted or top-dose-only effect, or another doubt; inactive = no such curve, though single readings can be large; an effect the other way counts as inactive or inconclusive.

SMILES	TDP1 cell noCPT	VP16 counter	LDHA block	IL-1B inflam inh	RORgamma inh	DT40 TDP1 CPT
CCC(Cl)[N+](=O)[O-] (stereo unspecified)	.	-	.	.	-	.
CC(=O)OC1C[C@H](O[C@@H]2C(O)C[C@H](O[C@@H]3C(O)C[C@@H](OC4CC[C@]5(C)C(CCC6C5CC(O)[C@@]5(C)C(C7=CC(=O)OC7)CC[C@@]65O)C4)OC3C)OC2C)O[C@H](C)[C@H]1O[C@H]1OC(CO)C(O)C(O)C1O (stereo partly specified)	.	-	.	.	-	.
O=c1[nH]c(=O)n(Cc2ccccc2Cl)c(O)c1/C=C1/C=CC=N1	5.8µM	-	-	-	-	5.8µM
COC(=O)C1=C(c2cc3ccccc3o2)C[C@@H]2CC[C@H]1N2C(=O)N1CCCC1	16.4µM	.	-	-	.	?
O=c1[nH]c(=S)n(Cc2ccc(F)cc2)c(O)c1C=NCC1CCCO1 (stereo unspecified)	-	-	-	-	-	-
CC(=O)C1=NOC(CNc2ncc(C(F)(F)F)cc2Cl)C1 (stereo unspecified)	-	-	-	-	?	-
O=C1NC(=O)C(=Cc2ccc(Oc3ccc([N+](=O)[O-])cc3)cc2)C(=O)N1	?	-[10 µM]	-33	-	-	?
CCOC(=O)c1c(C)[nH]c(C)c1S(=O)(=O)N1CCC(C(=O)N2CCN(c3ccc(Cl)cc3)CC2)CC1	?	.	-	.	.	?
Cc1cccc(N2C(=O)CSC23C(=O)N(CC(=O)Nc2cccc(Cl)c2)c2ccccc23)c1 (stereo unspecified)	16µM	.	-	.	.	23µM
COC(=O)C(O)(c1ccc(NC(=S)NC(=O)c2ccc(Cl)cc2Cl)cc1)C(F)(F)F (stereo unspecified)	15µM	?	-	-	5µM	?
O=C1CSC(c2ccc(F)c(Br)c2)c2cn[nH]c2N1 (stereo unspecified)	.	.	-	.	.	.
COc1ccc(CCNC(=O)CCCCn2c(=O)c3ccccc3n(Cc3ccccc3Cl)c2=O)cc1OC	?	.	-	.	.	?
CC1(C)CN=C(NCc2ccccc2)S1	-	.	-	-	.	-
CC(C)C[C@H](NC(=O)[C@H](Cc1ccccc1)NC(=O)CNC(=O)[C@H](CO)NC(=O)[C@@H](N)Cc1ccc(O)cc1)C(=O)N[C@H](C(=O)O)[C@H](C)O	-[4.12 µM]	.	.	.	.	-[4.12 µM]
COC(=O)C1=Nc2ccccc2/C1=C\c1c(O)n(C)c(=O)n(C)c1=O	-	-	-	-	-	-
C[C@@H]1CCC2[C@@H](C)C(=O)O[C@@H]3OC4(C)CCC1[C@@]23OO4 (stereo partly specified)	8.2µM	.	-	-	.	4.11µM
O=C(c1ccccc1F)c1cn(Cc2ccc(F)cc2)c2ccccc12	?	?	-	?	?	16µM
CC(C)(C)c1ccc(-c2n[nH]c(=S)n2CCCN2CCOCC2)cc1	-	-	-	-	7.94µM	-
Clc1ccc(C(c2ccccc2Cl)C(Cl)(Cl)Cl)cc1 (stereo unspecified)	.	-	.	.	-	.
Cc1ccc(NC(=O)COc2ccc(-c3nn(C)c(=O)c4ccccc34)cc2)c(C)c1	13µM	.	-	.	.	16.4µM
Cc1ccnc2c1NC(=O)c1cccnc1N2C1CC1	8.2µM!	-	-	-	-	6.51µM!
CCNC(=O)O/N=C(\C)c1sc(-c2ccc(Cl)cc2)nc1C	18µM	-	-	-	-	26µM
CN(CCCC(=O)c1cccnc1)N=O	-	.	.	.	.	-
CCOC(=O)CC(SP1(=S)OCC2(CCCCC2)CO1)C(=O)OCC (stereo unspecified)	-	.	-	-	.	-
CCC(c1nnnn1-c1ccc(OC)cc1)N1CCC(n2c(=O)[nH]c3ccccc32)CC1 (stereo unspecified)	?	.	-	-	.	?
SMILES	TDP1 cell noCPT	VP16 counter	LDHA block	IL-1B inflam inh	RORgamma inh	DT40 TDP1 CPT
COC(=O)[C@@H](Cc1ccccc1)N(Cc1ccccc1)S(=O)(=O)N(Cc1ccccc1)[C@H](Cc1ccccc1)C(=O)OC	10µM!	.	-	-	.	23µM
CC(C(=O)OC1CC2CCC(C1)N2C)c1ccc(Br)cc1 (stereo unspecified)	16.4µM	.	.	.	.	20.6µM
COc1cc(OC)c(OC)cc1/C=C1\C(=O)NC(=O)N(Cc2ccccc2)C1=O	-	-[10 µM]	-	-	-	-
Cc1ccc(S(=O)(=O)N2CCCCC2)cc1NC(=O)CN1CC=C(c2ccccc2)CC1	5.17µM	-	-	?	-	8.2µM
CC(C)CCOC(=O)c1c(N)n(CC2CCCO2)c2nc3ccccc3nc12 (stereo unspecified)	21µM	-	-	-65	-	?
CC(=O)Nc1cc(-c2ccc(C(=O)NC3CC3)cc2)cn2c(-c3ccc(F)c(Cl)c3)cnc12	15µM	.	-	-	.	?
COc1ccc(-n2c(-c3ccc(C)cc3)nc3ccccc3c2=O)cc1	15µM	-	-	-	-	15µM
CSC(=S)NCc1c[nH]c2ccccc12	.	-	.	.	-	.
CS(=O)(=O)N1CCC2(CCCN(Cc3ccncc3)C2)CC1	-	-	.	.	-	-
O=C(c1csnn1)N1CCC2(CC1)CN(Cc1ccncc1)C2	-	-	.	.	-	-
COc1ccc(-n2nnnc2C(CCSC)N2CCC(n3c(=O)[nH]c4ccccc43)CC2)cc1 (stereo unspecified)	21µM	.	-	-	.	?
Cc1ccc(Cl)cc1NC(=O)Cn1c(=O)oc2cc(S(=O)(=O)N3CCCCCC3)ccc21	16.4µM	.	-	.	.	14.6µM
Cc1ccccc1C1=NCC(=O)N(CC(=O)NCc2ccco2)c2sc3c(c21)CCCC3	22µM	13µM	-	-71	?	16µM
O=C(Nc1ccon1)c1cccn(Cc2cccc(Cl)c2)c1=O	-	.	-	.	.	-
C[n+]1c(-c2ccccc2)sc2ccccc21	1.03µM	-	-	-	-	1.3µM
O=[N+]([O-])c1ccc(Oc2ccc(N=C=S)cc2)cc1	12µM	.	.	.	.	?
CCOC(=O)c1ccc(N2C(=O)c3n[nH]c(-c4cccs4)c3C2c2ccc(Cl)cc2Cl)cc1 (stereo unspecified)	18.4µM	.	-	.	.	?
COCCNC(=O)N1[C@H]2CC[C@@H]1C(C(=O)OC)=C(c1cccc(C#N)c1)C2	-	.	-	-	.	-
NC(Cc1cc(O)c(O)cc1O)C(=O)O (stereo unspecified)	6.3µM	.	-	.	.	5µM
c1ccc(N2CCCC3(CCNCC3)C2)cc1	?	-	.	.	-	?

Compound activity from PubChem.
